# Compound activity from PubChem BioAssay.
# Sampled rows, rich in hits. Any-hit rate of the full collection: about 2.7%.
# PME-1 Maybr inh = Maybridge compound blocking human PME-1. Q9Y570. recombinant PME-1, FP-Rh probe fluorescence polarization. inhibition, % at 9 µM. actives 0.5% (n = 16,000). AID 2291; in the data active = inhibition above about 30%
# Target sequence (Q9Y570 whole entry, looked up): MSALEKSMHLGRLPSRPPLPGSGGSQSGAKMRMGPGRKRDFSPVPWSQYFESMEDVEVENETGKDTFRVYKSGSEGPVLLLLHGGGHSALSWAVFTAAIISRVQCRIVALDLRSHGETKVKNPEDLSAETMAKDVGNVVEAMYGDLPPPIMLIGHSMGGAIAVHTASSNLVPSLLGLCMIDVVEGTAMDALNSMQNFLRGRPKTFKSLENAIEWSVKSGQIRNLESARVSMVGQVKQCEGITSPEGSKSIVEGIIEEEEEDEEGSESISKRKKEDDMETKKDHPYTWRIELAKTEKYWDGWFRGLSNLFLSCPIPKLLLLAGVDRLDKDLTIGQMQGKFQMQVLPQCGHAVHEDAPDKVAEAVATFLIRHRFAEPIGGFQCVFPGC
# S1P1 ag = activates the human S1P1 receptor; S1P1 agonist cell-based reporter assay; activation, % at 4.5 µM; actives 1.5% (n = 16,000); in the data active = activation above about 80%
# rat GALR2 agon = GALR2 (rat) receptor agonism; activation, % at 10 µM; cell-based GALR2 agonist screen; actives 0.5% (n = 16,000); O08726; in the data active = activation above about 15%
# An asterisk follows results filed as active.
SMILES,PME-1 Maybr inh,S1P1 ag,rat GALR2 agon
Cc1ccc(C)n1-c1ccc(OC(F)(F)F)cc1,4,3,-5
O=[N+]([O-])c1ccc(-c2ccc(/C=N/Nc3ccccc3)o2)cc1,2,82*,-18
N#Cc1c(NCc2cccs2)ccc([N+](=O)[O-])c1NCc1cccs1,5,18,-11
O[C@@H]1CSSC[C@H]1O,5,3,-8
Cc1nc(C(F)(F)F)c(C(=O)O/N=C(\N)c2cccc(C(F)(F)F)c2)s1,-6,99*,-8
O=C(Nc1cccc(COC(=O)c2sccc2Cl)c1)c1sccc1Cl,-22,-2,-5
Cc1cc(C(=O)Nc2ccc(N3CCOCC3)cc2)nn1C,4,1,-2
CCN1CCCC1CNC(=O)NC(=O)c1ccc([N+](=O)[O-])cc1 (stereo not given),-1,85*,-4
O=[N+]([O-])c1cc(C2SCCS2)ccc1Sc1ccc(Cl)cc1,5,21,2
COc1cc(NC(=O)c2cc(OC)c(OC)c(OC)c2)c(OC)cc1Cl,5,-18,-5
O=C(Nc1ccc(Cl)cc1)c1csc([N+](=O)[O-])c1,4,12,-6
COc1ccc2nonc2c1,-2,-2,139*
O=c1[nH]c2ccc([N+](=O)[O-])cc2s1,-1,-2,-5
CC(C)(C)c1nnc(-c2cccc(NS(=O)(=O)c3ccc(-c4ccon4)s3)c2)o1,7,23,-8
CCC/C(O)=C(\C=N\c1ccc(C(=O)OC)o1)C(=O)OCC,4,83*,-3
COc1ccc2nsnc2c1,-3,0,-8
CCOC(=O)C12CCC(C(=O)OCC)(CC13SCCS3)C1(C2)SCCS1,-4,11,-9
O=S(=O)(O)c1ccc2[nH]c(=S)[nH]c2c1,3,0,60*
CSC1=NCC(=O)N1Cc1cccc(Cl)c1,11,4,-4
CN(C)S(=O)(=O)Oc1ccc(-c2noc(C3CCC3)n2)cc1,4,17,-6
O=C(CCCC(=O)NNC(=O)c1cccs1)NNC(=O)c1cccs1,-1,-2,-5
C=CCC1(NC2CCCCC2)CCCCC1,-1,46,-8
O=C1Nc2ccccc2/C1=C\c1cccc2ccccc12,3,40,5
Cc1oc(-c2ccc(Cl)cc2)cc1-c1ccn[nH]1,6,8,-4
Cc1nnsc1C(=O)Nc1ccccc1SCc1cccc(C(F)(F)F)c1,-6,88*,-11
SMILES,PME-1 Maybr inh,S1P1 ag,rat GALR2 agon
Cc1c(-c2nc(-c3ccc([N+](=O)[O-])o3)no2)n(C)oc1=O,-5,-11,-11
O=[N+]([O-])c1ccc(Sc2ccc(Cl)cc2Cl)c2nonc12,49*,39,-15
O=[N+]([O-])c1ccc(-c2ccc(-c3ccc([N+](=O)[O-])cc3)o2)cc1,-8,66,-14
COc1ccc(C(=O)/C=C/OC(=O)c2ccc(Cl)cc2)cc1,-1,-15,-4
CCOC(=O)c1sc(Nc2ccccc2)c(-c2nc3ccccc3[nH]2)c1N,31*,-3,-5
COC(=O)COc1c(C)[nH]ccc1=O,1,-6,3
CN(C)Nc1ccc([N+](=O)[O-])c(NN(C)C)c1C#N,2,81*,-5
Cc1ccc(C)n1-c1ccc(C2(O)CCSc3ccc(F)cc32)cc1 (stereo not given),4,3,-2
Cn1c2ccc(Cl)cc2c2cc(Cl)ccc21,-16,-11,-8
CCOC(=O)/C(C#N)=C/c1ccc(OC)c(OC)c1,-1,-4,-2
CC(C)(C)CN/C(C#N)=C(\N)C#N,2,106*,3
CC(=O)c1c(C)[nH]c(=S)c(C#N)c1-c1cccs1,-4,-14,-8
Cc1onc(-c2ccccc2)c1CNC(=O)CN1C(=O)c2ccccc2C1=O,2,-5,-6
CC(=O)Nc1ccc(C2N=C(c3ccc(C(F)(F)F)cn3)NN2)cc1 (stereo not given),1,68,-3
Cc1nnsc1C(=O)Nc1ccc(-n2nc(C(F)(F)F)cc2-c2cccs2)cc1,-97,24,-8
CC(=O)Nc1ccc(NC(=O)c2c(Cl)cccc2Cl)c(C)c1,-4,-2,41*
Cc1ccc(C)c2c1C(=O)c1ccccc1C2=O,4,-2,-4
O=[N+]([O-])c1c(Sc2ccccn2)sc(Sc2ccccn2)c1[N+](=O)[O-],5,0,-6
CCCC(=O)c1cc2cc(Br)ccc2oc1=O,-1,-17,-8
FC(F)(F)c1cc(-c2ccc(Cl)cc2)nc2cc(-c3ccccc3)nn12,5,14,14
CC(C)(C)c1cc(C(=O)NNC(=S)Nc2ccccc2)n(Cc2ccc(Cl)cc2Cl)n1,4,101*,-9
COc1ccc(N2C(=O)C=CC2=O)cc1OC,-1,23,-4
O=[N+]([O-])c1cc(C2SCCS2)ccc1SC1CCCCC1,-1,86*,-8
CCOC(=O)C(=CNc1ccccc1-c1nnc(-c2ccc(Cl)cc2)o1)C(=O)OCC,-14,-17,-11
C/C(=N\O)C(C)(C)Nc1cc(C(F)(F)F)cc(C(F)(F)F)c1,3,-224,-7
SMILES,PME-1 Maybr inh,S1P1 ag,rat GALR2 agon
O=C1NC(=S)S/C1=C\c1cc([N+](=O)[O-])ccc1Sc1ccc(C(F)(F)F)cn1,-3,108*,-3
COc1cc(C=N/C(C#N)=C(/C#N)NCC(C)(C)C)cc(Br)c1O,7,-25,-1
O=C1c2ccc3ccccc3c2-c2cccc3cccc1c23,40*,-5,-7
Cc1nc(C(=O)NC2(O)C(=O)c3ccccc3C2=O)cs1,18,2,-5
Cc1cc(C(=O)Nc2nc3ccc(Cl)cc3s2)nn1C,8,103*,-4
CSc1cccc(N/C(=N\S(=O)(=O)c2ccccc2)SCC(=O)O)c1,6,16,-5
O=C(O)Cc1csc2ccccc12,0,2,-6
CCOC(=O)c1cnn(-c2nc(-c3ccccc3)cs2)c1C(F)(F)F,-10,82*,-8
Brc1ccc(-n2cccc2)nc1,-3,86*,-9
CSc1nnc(-c2sc3nc(C)cc(C)c3c2N)n1Cc1ccccc1,9,5,29*
O=C1c2ccccc2C(=O)c2c(NCCc3ccc(O)cc3)ccc(NCCc3ccc(O)cc3)c21,17,-36,-6
COc1ccc(/C=C2\CC/C(=C\c3ccc(OC)c(OC)c3)C2=O)cc1OC,19,2,-9
Nc1nnc(-c2ccc([N+](=O)[O-])o2)s1,1,-1,-8
CC(=O)Nc1ccccc1-c1nnc(-c2ccc(C(C)(C)C)cc2)o1,-1,104*,-9
COC(=O)c1sccc1NC(=O)CC1C(=O)NCCN1C(=O)c1ccccc1 (stereo not given),46*,-1,-3
CSc1cccc(NC(=S)NCc2ccc(C#N)cc2)c1,61*,-5,-1
CCC(C)c1ccccc1NC(=O)c1cc2c(C)cc(C)cc2[nH]1 (stereo not given),-24,-4,-7
COC(=O)c1sccc1NNS(=O)(=O)c1ccc(Cl)cc1,3,0,-4
CNC(=S)NNC(=O)C(C)Oc1ccc(Cl)cc1 (stereo not given),2,-10,-1
COc1ccc(OC)c(/C=C(\C#N)C(N)=O)c1,2,92*,-5
O=C(O)c1ccc(OCc2ccccc2)cc1,2,-16,-2
CC1(C)CC(=O)C2=C(C1)Nc1ccccc1NC2c1ccco1 (stereo not given),-1,-9,-4
